Experimental data from the supplement of paper PMC9446081.
± gives the standard deviation of the averaged measurements.

Assays:
Assay in all cases: relative enzymatic activity vs untreated control (fraction); higher = less inhibition
Settings in all cases: 100 µM; incubation time: 2 h at 37 C
[1] = tested on: DNA gyrase
Experimental: (§1)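 In vitro enzymatic inhibition assays (ProFoldin kits) for 12 purified essential E. coli enzymes or complexes, each treated with 218 active antibacterial compounds at 100 µM for 2 h at 37°C. Read-outs were fluorescence or absorbance (phosphate detection, dye binding), converted to activity via standard curves and expressed relative to untreated DMSO controls.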

[2] = target: DNA helicase (UniProt P0ACB1)
Chain of DNA helicase (P0ACB1 whole entry): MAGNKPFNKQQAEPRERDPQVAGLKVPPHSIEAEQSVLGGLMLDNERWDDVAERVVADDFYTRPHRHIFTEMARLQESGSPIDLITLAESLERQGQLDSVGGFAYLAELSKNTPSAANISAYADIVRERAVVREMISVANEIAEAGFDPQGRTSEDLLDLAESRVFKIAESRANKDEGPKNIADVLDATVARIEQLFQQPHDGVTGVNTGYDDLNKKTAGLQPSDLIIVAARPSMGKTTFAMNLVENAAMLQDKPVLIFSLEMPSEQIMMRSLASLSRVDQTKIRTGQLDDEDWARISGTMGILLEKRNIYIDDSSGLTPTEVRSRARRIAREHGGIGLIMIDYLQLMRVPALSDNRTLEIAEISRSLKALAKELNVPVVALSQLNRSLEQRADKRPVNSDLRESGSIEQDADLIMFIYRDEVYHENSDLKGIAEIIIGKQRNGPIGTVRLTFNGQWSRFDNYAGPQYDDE
Experimental: as §1

[3] = target: DNA ligase (UniProt B1XA82)
Chain of DNA ligase (B1XA82 whole entry): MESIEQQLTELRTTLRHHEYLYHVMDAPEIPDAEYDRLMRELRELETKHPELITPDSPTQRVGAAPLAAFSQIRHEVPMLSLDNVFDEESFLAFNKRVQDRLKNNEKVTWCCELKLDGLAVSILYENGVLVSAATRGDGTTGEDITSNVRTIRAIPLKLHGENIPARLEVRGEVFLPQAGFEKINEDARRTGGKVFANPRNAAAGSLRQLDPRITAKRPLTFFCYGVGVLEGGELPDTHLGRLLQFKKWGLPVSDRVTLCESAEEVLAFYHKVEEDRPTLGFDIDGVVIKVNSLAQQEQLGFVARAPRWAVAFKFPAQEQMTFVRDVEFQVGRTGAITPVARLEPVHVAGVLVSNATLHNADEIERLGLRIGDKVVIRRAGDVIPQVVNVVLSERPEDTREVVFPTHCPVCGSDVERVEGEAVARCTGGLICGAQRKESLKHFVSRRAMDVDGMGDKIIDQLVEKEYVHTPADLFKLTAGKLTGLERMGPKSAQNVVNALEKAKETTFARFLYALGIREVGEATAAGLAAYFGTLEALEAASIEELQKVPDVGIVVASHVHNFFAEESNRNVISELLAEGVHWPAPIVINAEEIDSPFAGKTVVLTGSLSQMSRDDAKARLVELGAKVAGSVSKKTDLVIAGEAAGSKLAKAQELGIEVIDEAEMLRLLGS
Experimental: as §1

[4] = target: DNA polymerase (UniProt P10443)
Chain of DNA polymerase (P10443 whole entry): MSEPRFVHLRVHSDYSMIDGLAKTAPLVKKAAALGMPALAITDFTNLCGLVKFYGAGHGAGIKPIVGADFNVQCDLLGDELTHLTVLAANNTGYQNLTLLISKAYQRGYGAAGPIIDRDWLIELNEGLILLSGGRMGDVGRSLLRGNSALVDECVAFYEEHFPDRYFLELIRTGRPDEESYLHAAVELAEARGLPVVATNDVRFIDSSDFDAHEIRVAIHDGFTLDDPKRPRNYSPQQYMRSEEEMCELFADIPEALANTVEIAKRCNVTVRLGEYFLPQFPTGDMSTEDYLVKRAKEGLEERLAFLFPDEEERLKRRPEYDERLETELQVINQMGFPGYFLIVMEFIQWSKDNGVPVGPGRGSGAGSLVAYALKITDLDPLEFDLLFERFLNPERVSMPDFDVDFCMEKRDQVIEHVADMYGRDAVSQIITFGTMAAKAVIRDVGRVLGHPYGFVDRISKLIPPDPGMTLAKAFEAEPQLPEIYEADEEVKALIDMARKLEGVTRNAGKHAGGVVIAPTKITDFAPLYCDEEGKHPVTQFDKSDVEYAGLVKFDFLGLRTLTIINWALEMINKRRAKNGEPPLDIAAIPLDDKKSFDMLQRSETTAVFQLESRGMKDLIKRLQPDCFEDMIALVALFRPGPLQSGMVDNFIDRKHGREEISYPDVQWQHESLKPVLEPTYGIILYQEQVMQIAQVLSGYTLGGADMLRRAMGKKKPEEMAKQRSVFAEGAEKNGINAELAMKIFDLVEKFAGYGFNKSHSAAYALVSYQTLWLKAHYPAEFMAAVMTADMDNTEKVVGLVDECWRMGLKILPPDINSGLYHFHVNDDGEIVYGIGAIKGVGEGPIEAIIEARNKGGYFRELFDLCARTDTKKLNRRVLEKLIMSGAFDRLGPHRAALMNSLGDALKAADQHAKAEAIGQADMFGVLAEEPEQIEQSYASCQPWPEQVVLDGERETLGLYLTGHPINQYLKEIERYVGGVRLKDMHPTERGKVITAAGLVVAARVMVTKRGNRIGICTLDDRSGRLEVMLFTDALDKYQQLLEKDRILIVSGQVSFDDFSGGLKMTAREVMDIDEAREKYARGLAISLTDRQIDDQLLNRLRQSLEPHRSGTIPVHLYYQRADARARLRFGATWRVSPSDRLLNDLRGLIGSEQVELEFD
Experimental: as §1

[5] = target: DNA primase (UniProt P0ABS7)
Chain of DNA primase (P0ABS7 whole entry): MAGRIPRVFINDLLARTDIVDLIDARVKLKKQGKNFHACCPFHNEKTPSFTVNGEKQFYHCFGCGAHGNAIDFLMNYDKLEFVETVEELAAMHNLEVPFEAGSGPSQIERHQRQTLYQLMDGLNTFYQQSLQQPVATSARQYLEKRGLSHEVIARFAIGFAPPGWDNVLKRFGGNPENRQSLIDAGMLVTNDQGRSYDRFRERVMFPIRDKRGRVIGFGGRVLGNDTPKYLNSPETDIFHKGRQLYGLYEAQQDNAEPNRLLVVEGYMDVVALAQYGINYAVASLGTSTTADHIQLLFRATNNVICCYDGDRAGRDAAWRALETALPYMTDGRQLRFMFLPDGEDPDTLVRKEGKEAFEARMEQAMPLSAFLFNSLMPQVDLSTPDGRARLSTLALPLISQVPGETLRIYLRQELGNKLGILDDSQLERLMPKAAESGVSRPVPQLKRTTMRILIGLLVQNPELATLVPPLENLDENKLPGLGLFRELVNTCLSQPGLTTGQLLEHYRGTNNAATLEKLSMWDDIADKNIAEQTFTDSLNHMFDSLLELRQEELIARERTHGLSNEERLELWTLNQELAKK
Experimental: as §1

[6] = target: GlmU (UniProt A7ZTU1)
Chain of GlmU (A7ZTU1 whole entry, looked up): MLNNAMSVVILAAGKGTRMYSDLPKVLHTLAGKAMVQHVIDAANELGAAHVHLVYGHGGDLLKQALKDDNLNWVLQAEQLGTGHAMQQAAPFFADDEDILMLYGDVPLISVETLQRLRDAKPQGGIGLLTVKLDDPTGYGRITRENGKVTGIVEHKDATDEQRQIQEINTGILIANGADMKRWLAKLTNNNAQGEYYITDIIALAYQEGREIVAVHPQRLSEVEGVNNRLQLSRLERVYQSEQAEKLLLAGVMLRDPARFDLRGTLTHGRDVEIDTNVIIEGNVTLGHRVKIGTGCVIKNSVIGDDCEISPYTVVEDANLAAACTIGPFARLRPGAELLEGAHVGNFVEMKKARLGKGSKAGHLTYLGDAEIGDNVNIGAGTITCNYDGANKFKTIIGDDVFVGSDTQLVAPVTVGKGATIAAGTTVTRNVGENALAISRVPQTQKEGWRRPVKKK
Experimental: as §1

[7] = target: Guanlyate kinase (UniProt Q0TBG1)
Chain of Guanlyate kinase (Q0TBG1 whole entry): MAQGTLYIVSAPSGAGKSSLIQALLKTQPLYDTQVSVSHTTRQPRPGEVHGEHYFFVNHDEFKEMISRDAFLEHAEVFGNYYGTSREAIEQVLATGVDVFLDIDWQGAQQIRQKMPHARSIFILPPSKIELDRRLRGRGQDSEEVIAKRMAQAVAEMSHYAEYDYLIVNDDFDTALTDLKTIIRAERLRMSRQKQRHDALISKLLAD
Experimental: as §1

[8] = target: MurA (UniProt Q3YX52)
Chain of MurA (Q3YX52 whole entry): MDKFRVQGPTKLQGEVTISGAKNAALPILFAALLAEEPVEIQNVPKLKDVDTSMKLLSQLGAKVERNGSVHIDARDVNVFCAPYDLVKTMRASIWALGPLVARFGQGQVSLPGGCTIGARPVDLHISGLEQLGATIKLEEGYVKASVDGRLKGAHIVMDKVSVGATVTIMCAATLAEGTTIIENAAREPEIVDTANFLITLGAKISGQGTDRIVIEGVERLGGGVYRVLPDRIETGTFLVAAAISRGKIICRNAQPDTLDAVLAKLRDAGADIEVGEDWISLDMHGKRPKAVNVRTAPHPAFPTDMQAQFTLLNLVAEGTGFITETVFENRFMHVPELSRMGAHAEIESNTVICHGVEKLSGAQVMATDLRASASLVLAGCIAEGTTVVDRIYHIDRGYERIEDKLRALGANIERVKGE
Experimental: as §1

[9] = target: T1, MurD (UniProt P14900)
T1 sequence (whole entry): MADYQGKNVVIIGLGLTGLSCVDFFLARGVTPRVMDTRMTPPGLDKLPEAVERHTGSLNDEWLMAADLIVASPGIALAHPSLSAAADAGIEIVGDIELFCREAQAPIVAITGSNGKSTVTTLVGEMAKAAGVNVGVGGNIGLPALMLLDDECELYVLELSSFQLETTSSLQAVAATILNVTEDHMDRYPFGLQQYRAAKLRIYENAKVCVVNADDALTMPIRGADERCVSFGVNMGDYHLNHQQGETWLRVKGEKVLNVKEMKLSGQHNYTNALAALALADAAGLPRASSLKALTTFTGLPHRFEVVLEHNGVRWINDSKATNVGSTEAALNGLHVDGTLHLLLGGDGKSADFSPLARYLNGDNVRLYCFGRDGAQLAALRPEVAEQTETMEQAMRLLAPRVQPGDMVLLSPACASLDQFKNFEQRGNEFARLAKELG
Experimental: as §1

[10] = target: T2, MurF (UniProt P11880)
T2 sequence (whole entry): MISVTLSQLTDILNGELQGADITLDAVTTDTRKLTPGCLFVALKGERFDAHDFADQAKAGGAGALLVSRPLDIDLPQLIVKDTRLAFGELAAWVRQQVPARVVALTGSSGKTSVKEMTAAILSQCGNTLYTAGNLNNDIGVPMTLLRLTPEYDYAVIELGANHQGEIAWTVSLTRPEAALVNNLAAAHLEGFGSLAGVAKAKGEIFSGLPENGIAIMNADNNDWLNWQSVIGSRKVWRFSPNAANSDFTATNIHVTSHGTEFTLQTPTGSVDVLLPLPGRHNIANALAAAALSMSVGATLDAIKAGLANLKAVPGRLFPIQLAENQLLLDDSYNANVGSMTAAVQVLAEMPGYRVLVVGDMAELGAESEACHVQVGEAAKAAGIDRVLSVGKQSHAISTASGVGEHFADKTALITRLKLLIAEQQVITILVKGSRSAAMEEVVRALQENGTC
Experimental: as §1

[11] = tested on: RNA polymerase
Experimental: as §1

Structure (SMILES)	relative enzymatic activity [1]	relative enzymatic activity [2]	relative enzymatic activity [3]	relative enzymatic activity [4]	relative enzymatic activity [5]	relative enzymatic activity [6]	relative enzymatic activity [7]	relative enzymatic activity [8]	relative enzymatic activity [9]	relative enzymatic activity [10]	relative enzymatic activity [11]
COC(=O)N/N=C/c1c[n+]([O-])c2ccccc2[n+]1[O-]	0.905 ± 0.076	0.651 ± 0.26	0.933 ± 0.14	1.16 ± 0.23	0.803 ± 0.018	1.012 ± 0.0043	0.591 ± 0.026	0.719 ± 0.12	0.604 ± 0.4	0.913 ± 0.27	0.789 ± 0.081
CC(C)(O/N=C(\C(=O)N[C@@H]1C(=O)N2C(C(=O)O)=C(C[N+]3(CCNC(=O)c4ccc(O)c(O)c4Cl)CCCC3)CS[C@H]12)c1csc(N)n1)C(=O)O	0.401 ± 0.11	0.506 ± 0.075	0.933 ± 0.058	1.05 ± 0.32	0.753 ± 0.013	0.92 ± 0.062	0.834 ± 0.094	0.0569 ± 0.016	0.515 ± 0.35	1.01 ± 0.23	0.672 ± 0.082
NCCCC[C@H](NC(=O)[C@@H](NC(=O)[C@H](Cc1c[nH]c2ccccc12)NC(=O)[C@H](CCCCN)NC(=O)[C@H](CCCCN)NC(=O)[C@H](Cc1c[nH]c2ccccc12)NC(=O)[C@H](Cc1c[nH]c2ccccc12)NC(=O)[C@H](CCCCN)NC(=O)[C@@H](N)CCCCN)C(c1ccccc1)c1ccccc1)C(N)=O	0.0308 ± 0.044	0.0869 ± 0.0012	1.12 ± 0.43	0.0842 ± 0.0071	0.299 ± 0.053	0.879 ± 0.061	0.355 ± 0.02	0.477 ± 0.43	0.568 ± 0.41	0.833 ± 0.18	0.0964 ± 0.032
CC(=O)OCC1=C(C(=O)[O-])N2C(=O)C(NC(=O)Cc3cccs3)C2SC1.[Na+] (configuration not stated)	0.626 ± 0.6	0.395 ± 0.012	1.26 ± 0.12	1.09 ± 0.26	0.713 ± 0.036	1 ± 0.084	0.974 ± 0.057	0.0754 ± 0.023	0.597 ± 0.38	0.958 ± 0.23	0.622 ± 0.13
Nc1ncn(C2OC(CO)C(O)C2O)c(=O)n1 (configuration not stated)	0.722 ± 0.32	0.653 ± 0.16	1.318 ± 0.003	1.27 ± 0.31	0.709 ± 0.21	1.14 ± 0.13	0.934 ± 0.14	0.786 ± 0.13	0.61 ± 0.4	0.987 ± 0.21	1.01 ± 0.18
COc1ccc2c(c1OC)C(=O)OC2C1c2c(cc3c(c2OC)OCO3)CCN1C.Cl (configuration not stated)	0.0862 ± 0.019	0.249 ± 0.016	1.11 ± 0.17	1.36 ± 0.47	0.947 ± 0.42	1.123 ± 0.0013	1.12 ± 0.066	0.417 ± 0.096	0.684 ± 0.53	0.967 ± 0.19	0.914 ± 0.045
Oc1c(Cl)cc(Cl)c(Cl)c1Cc1c(O)c(Cl)cc(Cl)c1Cl	0.191 ± 0.12	0.06883 ± 0.00038	0.514 ± 0.1	0.222 ± 0.019	0.436 ± 0.0013	1.07 ± 0.11	0.162 ± 0.0089	0.899 ± 0.6	1.25 ± 0.89	0.446 ± 0.1	0.293 ± 0.0084
CON=C(C(=O)N[C@@H]1C(=O)N2C(C(=O)O)=C(CSc3nc(=O)c(O)nn3C)CS[C@H]12)c1csc(N)n1	0.722 ± 0.42	0.448 ± 0.015	0.961 ± 0.042	1.05 ± 0.24	0.8 ± 0.022	0.861 ± 0.055	0.984 ± 0.11	0.0646 ± 0.0061	0.568 ± 0.39	0.955 ± 0.25	0.524 ± 0.35
CCCCCCCCCCCCC[N+](C)(C)Cc1ccccc1	0.675 ± 0.95	0.0123 ± 0.0012	0.955 ± 0.043	1.04 ± 0.27	0.787 ± 0.099	0.0868 ± 0.0048	0.396 ± 0.0083	0.0305 ± 0.016	0.0614 ± 0.011	0.177 ± 0.064	0.919 ± 0.13
CCN1CCN(c2cc3c(cc2F)c(=O)c(C(=O)O)cn3C2CC2)CC1	0.0177 ± 0.025	0.462 ± 0.018	1.05 ± 0.34	1.15 ± 0.22	0.617 ± 0.12	1 ± 0.11	0.894 ± 0.05	0.659 ± 0.029	0.59 ± 0.4	0.88 ± 0.13	0.808 ± 0.02
NC(=O)NN=Cc1ccc([N+](=O)[O-])o1	0.958 ± 0.23	0.58 ± 0.06	1.11 ± 0.018	1.32 ± 0.48	0.739 ± 0.24	0.955 ± 0.085	0.897 ± 0.13	0.491 ± 0.15	0.559 ± 0.37	0.933 ± 0.28	0.8 ± 0.09
O=c1[nH]c(=O)n([C@@H]2C[C@@H](O)[C@@H](CO)O2)cc1F	1.07 ± 0.043	0.591 ± 0.15	0.947 ± 0.062	0.708 ± 0.44	0.873 ± 0.022	1.03 ± 0.065	0.967 ± 0.1	0.74 ± 0.18	0.604 ± 0.39	1.01 ± 0.22	0.834 ± 0.019
COc1c(N2CC3CCCNC3C2)c(F)cc2c(=O)c(C(=O)O)cn(C3CC3)c12.Cl (configuration not stated)	0.0344 ± 0.049	0.559 ± 0.16	1.22 ± 0.1	1.13 ± 0.18	0.682 ± 0.17	0.986 ± 0.039	0.825 ± 0.096	0.795 ± 0.041	0.597 ± 0.41	0.94 ± 0.19	0.868 ± 0.083
Oc1c(Cl)cc(Cl)c2cccnc12	0.515 ± 0.28	0.476 ± 0.16	1.11 ± 0.24	1.11 ± 0.21	0.637 ± 0.12	1.21 ± 0.19	0.854 ± 0.039	0.88 ± 0.26	0.642 ± 0.46	0.98 ± 0.18	0.7619 ± 0.0022
N[C@@H]1CC[C@@H](c2ccc(Cl)c(Cl)c2)c2ccccc21	0.381 ± 0.18	0.0688 ± 0.0028	0.842 ± 0.083	0.507 ± 0.72	0.749 ± 0.027	0.646 ± 0.059	0.924 ± 0.13	0.622 ± 0.57	0.378 ± 0.23	1.02 ± 0.22	0.905 ± 0.019
CO/N=C(\C(=O)N[C@@H]1C(=O)N2C(C(=O)O)=C(C)CS[C@H]12)c1csc(N)n1	0.614 ± 0.47	0.628 ± 0.2	0.904 ± 0.086	0.906 ± 0.062	0.822 ± 0.035	1.018 ± 0.0077	0.836 ± 0.015	0.479 ± 0.18	0.613 ± 0.43	0.979 ± 0.21	0.826 ± 0.098
CC1(C)S[C@@H]2[C@H](NC(=O)[C@H](NC(=O)N3CCNC3=O)c3ccccc3)C(=O)N2[C@H]1C(=O)O	0.794 ± 0.35	0.76 ± 0.44	0.934 ± 0.038	1.06 ± 0.04	0.864 ± 0.024	0.998 ± 0.033	0.935 ± 0.03	0.579 ± 0.11	0.583 ± 0.4	0.954 ± 0.23	0.869 ± 0.089
